# Measurements published in PubChem BioAssay (Tox21).
# Inconclusive results are not listed. Values without a mark were called inactive. Activity calls are given as the source filed them. Calls follow the shape of the dose curve; as a rule, active = well fitted inhibition curve with a large enough effect in the signal ratio in the repeat runs (not every such curve was filed as active); inconclusive = weak or mixed curves, or effect the other way; inactive = no such curve, though single readings can be large or run the other way; the % refers to the signal ratio.
# Molecular target: Vitamin D3 receptor (Homo sapiens) (UniProt P11473)
# Sequence (P11473 whole entry, looked up): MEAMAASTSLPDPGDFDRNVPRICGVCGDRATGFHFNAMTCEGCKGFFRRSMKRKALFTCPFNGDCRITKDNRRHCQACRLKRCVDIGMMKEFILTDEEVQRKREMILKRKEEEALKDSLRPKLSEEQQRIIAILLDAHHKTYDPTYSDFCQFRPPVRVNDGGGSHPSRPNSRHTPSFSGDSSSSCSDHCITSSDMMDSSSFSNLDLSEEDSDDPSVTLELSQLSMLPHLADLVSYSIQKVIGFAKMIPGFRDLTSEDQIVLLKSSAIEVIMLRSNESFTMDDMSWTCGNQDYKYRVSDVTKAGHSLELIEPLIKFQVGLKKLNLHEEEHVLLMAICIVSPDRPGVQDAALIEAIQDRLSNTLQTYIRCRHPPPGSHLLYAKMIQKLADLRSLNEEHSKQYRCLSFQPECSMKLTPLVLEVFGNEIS
# Assay: qHTS assay to identify small molecule antagonists of the vitamin D receptor (VDR) signaling pathway (AID 743223)
# Conditions: VDR-UAS-bla HEK293T, beta-lactamase FRET ratio, 16 h; series mostly up to 61 µM
# Text: U.S. Tox21 Program National Center for Advancing Translational Sciences [NCATS] NIH Chemical Genomics Center [NCGC] U.S. Environmental Protection Agency [EPA] National Institutes of Environmental Health Sciences [NIEHS] National Toxicology Program [NTP] U.S. Food and Drug Administration [FDA] Tox21 Assay Overview: The vitamin D receptor (VDR), a member of nuclear hormone receptor superfamily, plays a critical role in calcium homeostasis and bone metabolism. It is also involved in cell differentiation and growth, and thrombogenicity.
# Tox21 Assay Protocol Summary: VDR-bla cells were dispensed at 2,000 cells/5 uL of assay medium per well into black wall/clear-bottom 1536-well plates using a Multidrop Combi (Thermo Fisher Scientific, Waltham, MA) dispenser. After the assay plates were incubated at a 37C and 5% CO2 for 4 h, 23 nL of compounds dissolved in DMSO, positive controls or DMSO only was transferred to the assay plate by a Pintool station (Kalypsys, San Diego, CA), followed by addition of 1 uL of 1alpha, 25-Dihydroxy Vitamin D3 (3 nM, final concentration in the wells) using a Bioraptr Flying Reagent Dispenser (FRD) workstation (Beckman Coulter, Indianapolis, IN). The plates were incubated at 37C and 5% CO2 for 16 h, and then 1 uL of LiveBLAzerTM B/G FRET substrate was added using a Bioraptr FRD. The plates were incubated at room temperature for 2 h and fluorescence intensity was measured by an Envision plate reader (PerkinElmer, Shelton, CT).
# % is scaled to controls: 0 for no effect and ±100 for the full control effect.
SMILES,outcome,"activity change, negative = inhibition"
CC(=O)C1CCCCC1=O (stereo not given),inactive,
CCOc1ccccc1OCC,inactive,
CCC(=O)OCc1ccccc1,inactive,
C=CC(=O)OCCCl,inactive,
CC[N+](C)(CC)CCOC(=O)C1c2ccccc2Oc2ccccc21,inactive,
CC1CCC(CO)CC1 (stereo not given),inactive,
CCCCCC(=O)OCCc1ccccc1,inactive,
CC(COc1ccccc1)NN (stereo not given),inactive,
CC12CCC(C(=O)C1=O)C2(C)C (stereo not given),inactive,
CCOC(=O)C(=O)CCCCCCl,inactive,
CC/C=C\CCOC(C)OCC (stereo not given),inactive,
Cc1nc(C2CCCCC2)c(-c2ccc(S(N)(=O)=O)c(F)c2)o1,inactive,
COCCOCC(OC)OC,inactive,
CC(C)=CCC/C(C)=C/C#N,inactive,
O=S(=O)(O)c1cccc2c(S(=O)(=O)O)cccc12,inactive,
Nc1ccccn1,inactive,
Nc1ccncc1N,inactive,
COc1ccc2cc1Oc1cc3c(cc1OC)CC[N+](C)(C)[C@H]3Cc1ccc(cc1)Oc1c(OC)c(OC)cc3c1[C@@H](C2)[N+](C)(C)CC3,inactive,
C=C(C)C(=O)OCCOCCOCCOCCOC(=O)C(=C)C,inactive,
CC1OC1C1CCC2(C)OC2C1 (stereo not given),inactive,

SMILES,outcome,"activity change, negative = inhibition"
Cc1cc(C)c(N=Nc2c(O)c(S(=O)(=O)O)cc3cc(S(=O)(=O)O)ccc23)cc1C,,-3.01% [at 6.95 µM]
O=C(c1ccccc1)C1(O)CCCCC1,inactive,
CC(C)(C)OC(=O)c1cccc(N)c1,inactive,
CCC(C)(CCCC(C)C)OC(C)=O (stereo not given),inactive,
CCCC(C)C(=O)OCC (stereo not given),inactive,
Cc1ccc(-c2ccccc2C#N)cc1,inactive,
NO,inactive,
CCCCOC(=O)CCC(C)=O,inactive,
CC(C)(C)C(=O)c1ccccc1,inactive,
c1coc(CNc2ncnc3nc[nH]c23)c1,inactive,
C[C@@H]1CCC[C@H](C)N1,inactive,
C1CCC2=NCCCN2CC1,inactive,
CN(C)CCCCCCN(C)C,inactive,
CC(C)C1CCC(O)CC1 (stereo not given),inactive,
Cc1ccc(-c2ncc(Cl)cc2-c2ccc(S(C)(=O)=O)cc2)cn1,inactive,
N[C@@H](CCC(=O)O)C(=O)O,inactive,
NCCCC(N)(C(=O)O)C(F)F (stereo not given),inactive,
CCOC(=O)c1cnc2c(cnn2CC)c1NN=C(C)C,inactive,
CN1CC(=O)N/C1=N/C(=O)Nc1cccc(Cl)c1,inactive,
CC1=CC(=O)[C@H]2C[C@@H]1C2(C)C,inactive,
